# PAFAH2 inh: PAFAH2 (human) inhibition. Q99487. recombinant PAFAH2, FP-rhodamine activity probe, fluorescence polarization. AID 492956. inhibition, % at 3.39 µM. 340,000 compounds, 0.99% hits;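 active = inhibition above the mean over all tested compounds plus 3 SD, cut at about 30% in these data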;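 also: inhibitors block probe labeling of enzyme so polarization drops; 0% = enzyme with DMSO and 100% = wells lacking PAFAH2 protein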
# pPAFAH FP inh: inhibitors of human plasma PAF acetylhydrolase (pPAFAH); Q13093; recombinant pPAFAH, FP-rhodamine probe fluorescence polarization; 330,000 compounds, 1.5% hits; AID 463082; inhibition, % at 3.39 µM;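 active = inhibition above the mean inhibition across the screen plus 3 SD, cut at about 25% in these data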;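 also: inhibitors block binding of the rhodamine activity-based probe so polarization drops; 0% = enzyme with DMSO and 100% = wells lacking pPAFAH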
# PAFAH1B2 FP inh: inhibitors of human PAFAH1B2 | AID 492953 | inhibition, % at 3.39 µM | recombinant PAFAH1B2, FP-rhodamine activity probe, fluorescence polarization | 340,000 compounds, 1.2% hits;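 active = inhibition above the mean of all tested compounds plus 3 SD, cut at about 24% in these data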;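 also: 0% = enzyme with DMSO and 100% = wells lacking PAFAH1B2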
# Target sequence (P68402 whole entry, looked up): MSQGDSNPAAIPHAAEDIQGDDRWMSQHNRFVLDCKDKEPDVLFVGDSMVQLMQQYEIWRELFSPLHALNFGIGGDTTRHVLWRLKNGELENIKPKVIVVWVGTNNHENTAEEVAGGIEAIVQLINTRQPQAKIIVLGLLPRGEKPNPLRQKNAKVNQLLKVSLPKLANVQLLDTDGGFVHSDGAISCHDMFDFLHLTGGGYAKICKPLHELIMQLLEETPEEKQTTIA
# Fh CTSL1 inh: cathepsin L1 inhibition, PFM18AAP counter-screen. recombinant F. hepatica cathepsin L1, Z-Leu-Arg-MCA fluorescence. inhibition, % at 5.96 µM. 300,000 compounds, 0.49% hits. AID 1906;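 active = inhibition above the mean of all tested compounds plus 3 SD, set per screening campaign, cut at about 17% in these data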;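 also: 0% = plate median of test compound wells and 100% = 1 µM Z-Phe-Ala-diazomethylketone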
# PP5 primary: PP5 (human) phosphatase inhibition | inhibition, % at 6.7 µM | 320,000 compounds, 0.18% hits | P53041 | AID 1987 | purified PP5c, OMFP substrate fluorescence;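 active = inhibition above the campaign's mean inhibition across all tested compounds plus 3 SD, cut at about 9.5% in these data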;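 also: 0% = DMSO only and 100% = 100 µM cantharidin control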
# PAFAH1B3 FP inh: inhibitors of human PAFAH1B3 | 340,000 compounds, 0.28% hits | inhibition, % at 3.39 µM | AID 492972 | recombinant PAFAH1B3, FP-rhodamine probe, fluorescence polarization;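 active = inhibition above the screen-wide average of all tested compounds plus 3 SD, cut at about 25% in these data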;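 also: 0% = enzyme with DMSO only and 100% = wells lacking PAFAH1B3 protein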
# Target sequence (Q15102 whole entry, looked up): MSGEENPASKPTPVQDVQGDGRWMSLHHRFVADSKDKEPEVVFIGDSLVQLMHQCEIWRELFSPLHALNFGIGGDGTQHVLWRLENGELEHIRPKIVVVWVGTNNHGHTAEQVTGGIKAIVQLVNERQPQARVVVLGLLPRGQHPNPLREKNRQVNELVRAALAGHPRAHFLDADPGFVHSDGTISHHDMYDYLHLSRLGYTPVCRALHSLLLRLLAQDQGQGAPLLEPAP
# pPAFAH confirm: confirmation of human plasma PAF acetylhydrolase (pPAFAH) inhibitors; shares compounds with pPAFAH FP inh; recombinant pPAFAH, FP-Rh probe fluorescence polarization; inhibition, % at 3.39 µM; 2,300 compounds, 72% hits; AID 463230;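 active = mean inhibition of the triplicate above the hit cutoff set for the earlier primary screen, cut at about 25% in these data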;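 also: 0% = enzyme with DMSO and 100% = wells lacking pPAFAH enzyme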
# An asterisk follows results filed as active; . = not tested or not shown. Most compounds without a hit are left out; they make up all but 3% or so of the library.
SMILES,PAFAH2 inh,pPAFAH FP inh,PAFAH1B2 FP inh,Fh CTSL1 inh,PP5 primary,PAFAH1B3 FP inh,pPAFAH confirm
Cc1cccc(C)c1NC(=O)CNC(=O)c1ccccc1OCc1ccccc1,5,-1,1,5,-2,-1,.
COc1ccc(NC(=O)COc2ccc3c(C)cc(=O)oc3c2)cc1S(=O)(=O)N1CCCCC1,-17,0,-9,0,0,-28,.
C/C(=N\NC(=O)c1cc(O)cc(O)c1)c1ccc(NC(=O)Cc2ccccc2)cc1,27,45*,19,-3,4,35*,15
O=C(Cc1cc(=O)[nH][nH]1)N/N=C/c1ccccc1Cl,.,5,.,-3,1,.,.
N#CCCN1CCN(Cc2cc(-c3ccccc3)ccc2O)CC1,-5,8,2,-1,1,-4,.
O=C(c1cccc(Cl)c1)N1CCC(N2CCC(C(=O)N3CCCC3)CC2)CC1,7,-2,4,-2,-1,0,.
Cc1cc(NC(=O)C(C)SCC(=O)N(C)Cc2ccccc2F)no1 (configuration not stated),-8,2,-2,.,1,2,.
COc1cccc(OC)c1C(=O)OCC(=O)NCc1ccco1,-2,2,7,.,1,4,.
O=C1CC(c2ccc(Cl)cc2)c2c(O)cc(O)cc2O1 (configuration not stated),4,2,6,0,3,2,.
CCCCOc1ccc(CNC(=O)NS(=O)(=O)c2ccc(OCC)cc2)cc1,-8,4,10,-1,1,-1,.
O=C(CSc1nnc(-c2cccs2)n1-c1ccccc1)NCc1ccc2c(c1)OCO2,5,4,9,7,-1,-6,.
CCn1c(SCC(=O)N(C)CC(=O)Nc2ccc(F)c(F)c2F)nnc1-c1ccco1,2,4,6,-2,2,2,.
O=C(Nc1cccc(S(=O)(=O)NC2=NCCC2)c1)c1cc(-c2ccco2)nc2ccccc12,4,43*,0,2,1,8,22
CC(=O)N1CCc2c(sc(NC(=O)CS(=O)(=O)c3ccc(F)cc3)c2C#N)C1,12,43*,6,3,-2,14,7
O=C(c1ccc2c(=O)n(Cc3ccc(Cl)cc3)c(=S)[nH]c2c1)N1CCCC1,-2,1,-4,1,0,3,.
O=C(COC(=O)c1ccc(C(F)(F)F)cc1)Nc1cccc(S(=O)(=O)N2CCCCC2)c1,0,15,-8,.,7,-2,.
CC(=O)c1c(OC(=O)c2ccccc2)c2ccccc2n1C,-4,81*,-6,-3,3,5,9
O=C(NCc1ccccc1)c1ccc2nc(-c3ccco3)c(-c3ccco3)nc2c1,29,71*,15,6,2,12,58*
O=C(C(Cl)Cl)N1CCN(Cc2ccccc2)CC1,1,0,2,2,0,4,.
COc1ccc(CC(=O)Nc2cccc(/C(C)=N/NC(=O)c3cccc([N+](=O)[O-])c3)c2)cc1,-2,80*,3,-1,3,0,5
Cc1ccc(NC(=O)c2cc3c(=O)oc4ccc(C)cc4c3s2)nc1,.,66*,.,-2,-1,.,6
COc1ccc(NC(=O)CSc2nnc(CNC(=O)COc3ccc(Cl)cc3)o2)c(OC)c1,2,2,20,-3,0,0,.
CCOC(=O)C(C)/C(C)=N/NC(=O)c1cc2ccccc2cc1O (configuration not stated),4,46*,2,3,1,4,4
O=C1S/C(=C\C=C\c2ccco2)C(=O)N1c1ccc(O)cc1,-4,37*,0,5,-1,0,6
COc1ccc(-c2csc(NC(=O)CCN3C(=O)C4CC=CCC4C3=O)n2)cc1OC (configuration not stated),0,5,2,-4,6,4,.
SMILES,PAFAH2 inh,pPAFAH FP inh,PAFAH1B2 FP inh,Fh CTSL1 inh,PP5 primary,PAFAH1B3 FP inh,pPAFAH confirm
CCOC(=O)c1c(-c2ccc(C)c(C)c2)csc1NC(=O)C1CC=CCC1C(=O)O (configuration not stated),18,41*,2,-2,5,-3,39*
CN(C)CCCN1C(=O)c2cccc3c([N+](=O)[O-])ccc(c23)C1=O,4,5,9,0,-1,21,.
C/C(CC(=O)N1CCCC1)=N\NC(=O)c1cc2ccccc2cc1O,12,48*,4,3,3,7,15
Cc1ccc(SCc2cc(=O)c3c(=O)n(-c4ccccc4)[nH]c3[nH]2)cc1,25,46*,25*,5,0,14,21
O=C(Nc1ccccc1)c1ccc2nc(-c3ccco3)c(-c3ccco3)nc2c1,27,66*,13,4,5,21,22
CC(NC(=S)Nc1cccc(F)c1)C(c1cccs1)N1CCOCC1 (configuration not stated),5,47*,8,-1,-2,8,2
Cc1cc(/C=C2\SC(=S)NC2=O)c(C)n1-c1cccc(O)c1,20,45*,15,2,4,8,49*
CC1(C)CC(=O)C=C(C(=O)N2CCCC(C(=O)c3cccc(C(F)(F)F)c3)C2)O1 (configuration not stated),-7,8,0,-7,2,0,.
CC(=O)Nc1ccc(NC(=O)c2c(-c3ccccc3)noc2C)cn1,8,1,-2,0,2,-3,.
CC(C)(C)OC(=O)N[C@@H](Cc1ccccc1)C(=O)N[C@@H](CO)[C@H](O)[C@@H]1C[C@@H]1C(=O)N1CCCC1,7,-1,5,2,6,12,.
CC(OC(=O)c1cc(=O)[nH]c2ccccc12)C(=O)N1C(C)CCCC1C (configuration not stated),3,0,2,.,0,5,.
CCN(C(=O)CSc1ccc2c(c1)OCCO2)C1CCS(=O)(=O)C1 (configuration not stated),-3,1,1,2,2,8,.
Cc1cccc(OCc2nnc(SCC(=O)N(C)C3CCCCC3)o2)c1,1,.,1,.,.,3,.
O=C(NCc1cc([N+](=O)[O-])ccc1O)c1cccnc1Sc1ccc(Cl)cc1,16,4,-4,2,0,8,.
O=S(=O)(Nc1nc(-c2sccc2Cl)cs1)c1cc(Cl)ccc1Cl,42*,47*,4,-2,2,0,51*
CCN=c1scc(C)n1/N=C/c1ccc(O)c(O)c1O,13,46*,0,1,3,9,11
O=C1C(CSCc2ccccc2)NC(=S)N1c1ccccc1 (configuration not stated),.,37*,.,1,-3,.,-1
O=C1CSC(=S)N1/N=C/c1ccc(O)c(O)c1O,36*,67*,7,6,0,19,64*
O=C(/C=C(\O)c1ccccc1)C(=O)NNC(=O)c1ccccc1,0,5,7,-3,1,10,.
CN(C(=O)COC(=O)c1ccc2ccccc2n1)c1ccccc1,4,7,-2,.,.,8,.
N#C/C(=C\c1ccc(O)c(O)c1)C(=O)Nc1cccc2ncccc12,49*,52*,10,1,2,15,70*
COc1ccc(S(=O)(=O)N2CCCOC2CNC(=O)C(=O)NCc2ccccn2)cc1 (configuration not stated),1,1,1,2,3,7,.
